Results published in article PMC7819943, “Rice protein-binding microarrays: a tool to detect cis-acting elements near promoter regions in rice”.
Whole data set: some 35,000 sequences, median “fluorescence intensity (a.u.)” near 10,000, cut for the highest 2% near 52,000. This is one part of a sample in which the highest values are shown more often than they occur.

Target: T1, OsWOX13 (Oryza sativa, UniProt Q5QMM3 1-267)
T1 sequence: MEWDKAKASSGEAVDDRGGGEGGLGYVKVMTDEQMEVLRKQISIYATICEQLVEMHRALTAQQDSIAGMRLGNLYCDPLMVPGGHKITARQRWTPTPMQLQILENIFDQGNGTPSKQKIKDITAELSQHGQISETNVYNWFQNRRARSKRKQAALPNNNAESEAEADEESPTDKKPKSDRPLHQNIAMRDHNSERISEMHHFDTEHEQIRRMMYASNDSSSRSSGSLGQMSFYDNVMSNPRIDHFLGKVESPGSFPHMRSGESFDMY
Assay: protein-binding microarray (RPBM); PBS, 2% BSA, 51.3 ng/ul salmon testes DNA, 50 uM zinc acetate, 200 nM TF, 25 C, 1 h; high values mean tight binding
Settings: protein: recombinant; tags: N-terminal polyhistidine and DsRed monomer fusion (pET32a); label: CyDye5-dUTP incorporated in the synthesized complementary strand; 3' TTTTT single-stranded linker to array surface; dsDNA, one strand shown
In short: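 The binding signal is fluorescence intensity per array feature (arbitrary units). Readings came from an Axon 4000B scanner after a washed, 2% BSA-blocked, double-stranded custom Agilent array had been incubated for 1 h at 25 °C with 200 nM protein and 50 µM zinc acetate. The protein was a Ni–NTA-purified transcription factor fused N-terminally to polyhistidine and DsRed, expressed in E. coli BL21-CodonPlus.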

| Sequence | binding signal |
| --- | --- |
| ATATAGTTGTGATTAATTAGTGAGTAGAGTGTGATACCTGCGGAGTCACCTAGTGCAG | 22100 fluorescence intensity (a.u.) |
| TTGATTAATTTGACGTCGATGCTACTAATAGTTAACCTTCCGGAGTCACCTAGTGCAG | 54200 fluorescence intensity (a.u.) |
| ATTTGATTTTCTGTCTTTTCTTCAACTCGATTTTGTTAAACGGAGTCACCTAGTGCAG | 8770 fluorescence intensity (a.u.) |
| TAGCTAATTTGCACCCACATGCATGTGCTTCGAGTAGTTACGGAGTCACCTAGTGCAG | 7070 fluorescence intensity (a.u.) |
| ACTCCTGACTTGATTGGCAGTGAGTTGCTCATCTGCCTAGCGGAGTCACCTAGTGCAG | 40300 fluorescence intensity (a.u.) |
| GTCCCAATGATTGCCAGCCCCGGTGGACGGGTGTAGAAGCCGGAGTCACCTAGTGCAG | 38100 fluorescence intensity (a.u.) |
| ATTCGTAACCACTTAATTACCCATTTATCCCCTTCTGATTCGGAGTCACCTAGTGCAG | 10600 fluorescence intensity (a.u.) |
| CTCCCGTGCAGTTGCCAGTTGATTGGTTCAGCGTGGCTGCCGGAGTCACCTAGTGCAG | 9720 fluorescence intensity (a.u.) |
| TCATGCAGTAATTAATCAGTGACAGTGAACCTTGTTAGTACGGAGTCACCTAGTGCAG | 17400 fluorescence intensity (a.u.) |
| ATGATTGATCCATGAATCCCATTATCCATCATCCTCGAGTCGGAGTCACCTAGTGCAG | 63300 fluorescence intensity (a.u.) |
| AAACTTCATTTAGTAGATTGATTTTCTTAACCGAATATAGCGGAGTCACCTAGTGCAG | 9560 fluorescence intensity (a.u.) |
| AATAGATTGATTGATTGATTGAATAATATAGATAGATTGACGGAGTCACCTAGTGCAG | 64400 fluorescence intensity (a.u.) |
| ATGTGTAAATTGAATTAATGGAGTTGGTTGTGAAATCGTTCGGAGTCACCTAGTGCAG | 25300 fluorescence intensity (a.u.) |
| ATCCGATTAATTAATTTGATTTAATGTAATGTAATTAGGGCGGAGTCACCTAGTGCAG | 64600 fluorescence intensity (a.u.) |
| CTAATTGGCAAATTAAACAAAGAAGAAGAGGAAAGGAAGGCGGAGTCACCTAGTGCAG | 44700 fluorescence intensity (a.u.) |
| TTGCTTTAACTAGCTGCTTAATTATATGTTCTTTGTATTTCGGAGTCACCTAGTGCAG | 5230 fluorescence intensity (a.u.) |
| GGCCGATTGATTGGGTCCGAGTAATCTCGGAAATGTGGGGCGGAGTCACCTAGTGCAG | 53600 fluorescence intensity (a.u.) |
| TGCCAACTTATCCATCAATTGAGATTAATGATTTGGTCTTCGGAGTCACCTAGTGCAG | 13900 fluorescence intensity (a.u.) |
| TGTAATTGATAAATATAAATTTACTTTAGGCATGTTTGATCGGAGTCACCTAGTGCAG | 55700 fluorescence intensity (a.u.) |
| CTAGACATATATATTTATCTAGATTCATTAACATCCATATCGGAGTCACCTAGTGCAG | 5320 fluorescence intensity (a.u.) |
| ATTCCTAAAATTATATGAATTTATGAGAAATTACGTAATGCGGAGTCACCTAGTGCAG | 4300 fluorescence intensity (a.u.) |
| CAAATGATGGAGGTTTCAAATTATACTGTACTTCAGCCATCGGAGTCACCTAGTGCAG | 7400 fluorescence intensity (a.u.) |
| TGTTGGTGCTGTGATTAATTGGTAATCTGCTTTTACAAGCCGGAGTCACCTAGTGCAG | 19800 fluorescence intensity (a.u.) |
| GTGATCACCCTTTGATTGACCCGCACCCGCATCCCTTTCCCGGAGTCACCTAGTGCAG | 35500 fluorescence intensity (a.u.) |
| TTAGATTATTGAGTCAGATTACTATAAGCTAGATTATTATCGGAGTCACCTAGTGCAG | 12500 fluorescence intensity (a.u.) |
| ACTTTTCTATTTAATTTTATCTATTTTCTTAATAACTATGCGGAGTCACCTAGTGCAG | 4340 fluorescence intensity (a.u.) |
| GATTAGATTGATCATTGATCGATCAGTGCCATTAATTGAGCGGAGTCACCTAGTGCAG | 30900 fluorescence intensity (a.u.) |
| TGGATTAAACTAATTTACTGATAAGGTGCGTACAAAATTGCGGAGTCACCTAGTGCAG | 9850 fluorescence intensity (a.u.) |

| Sequence | binding signal |
| --- | --- |
| CCTGATTGCGTGTTGATTTGACAATATGGTGCTACAGTAACGGAGTCACCTAGTGCAG | 54300 fluorescence intensity (a.u.) |
| ATTGGCTATTAGATTGGCTATAGATGAATTAGAGTTAGTACGGAGTCACCTAGTGCAG | 15400 fluorescence intensity (a.u.) |
| TTATTTGTTTTGTTTGTGATTTGCTTTATTATCAAAAGTACGGAGTCACCTAGTGCAG | 4600 fluorescence intensity (a.u.) |
| ATATTATTATATTATAATTATACTGTATTTATATCTGATACGGAGTCACCTAGTGCAG | 9100 fluorescence intensity (a.u.) |
| TTATTACAATTTAATTATATTTTAATTATTCTAAAAGCTTCGGAGTCACCTAGTGCAG | 20200 fluorescence intensity (a.u.) |
| ATGATTTTGTTTTGTTTTGCGAATAATTTTGGCGCCTCAACGGAGTCACCTAGTGCAG | 6150 fluorescence intensity (a.u.) |
| GATAATGATATGACCATGGTGATTTCGTCAATCTCAATACCGGAGTCACCTAGTGCAG | 12100 fluorescence intensity (a.u.) |
| GCTGGTTTGATTAGATCTTCATCCCACGTGGCATTGACGTCGGAGTCACCTAGTGCAG | 17200 fluorescence intensity (a.u.) |
| CATGATTAATCAAGTTAATTATTATACACTAAATATTGGACGGAGTCACCTAGTGCAG | 59600 fluorescence intensity (a.u.) |
| ACTGATAACAAAATAATTTATAGGTAAAACTTTTAATATGCGGAGTCACCTAGTGCAG | 7340 fluorescence intensity (a.u.) |
| TCCAACGGTGCCGCTTAATTAGTGATTAATTATCCTAATTCGGAGTCACCTAGTGCAG | 16400 fluorescence intensity (a.u.) |
| ATTAATGATTGATAGTCAGTCACTTAGCCATGTTATTTTGCGGAGTCACCTAGTGCAG | 65500 fluorescence intensity (a.u.) |
| ACTTGTAGTAATTTAATTTGAAATTCTGTTCTTGCCTCTGCGGAGTCACCTAGTGCAG | 6760 fluorescence intensity (a.u.) |
| TCAGCTTATTGACTTATATGATTTATAAGCCAATGGATTTCGGAGTCACCTAGTGCAG | 11100 fluorescence intensity (a.u.) |
| CCTAATTGCACCATGATTTGATAATGTTGTGCTACAGTAACGGAGTCACCTAGTGCAG | 42600 fluorescence intensity (a.u.) |
| GTTATCATGATTTATATTCCCAAGGTTTGACTTAAACATTCGGAGTCACCTAGTGCAG | 11400 fluorescence intensity (a.u.) |
| ACCCAGGCTTTGATTGCGATGATAAACCGAGCTCGCAGCACGGAGTCACCTAGTGCAG | 13800 fluorescence intensity (a.u.) |
| CTAAAATTACATATGTAATTTAGGCACTTACATATGTAATCGGAGTCACCTAGTGCAG | 19500 fluorescence intensity (a.u.) |
| AACCCAATAACGGTAACTGACAAAACGATGAAAACCAAACCGGAGTCACCTAGTGCAG | 4460 fluorescence intensity (a.u.) |
| CGATTTCTTGTTTAATTACTAATCAATTTCATACATTCATCGGAGTCACCTAGTGCAG | 13400 fluorescence intensity (a.u.) |
| AAGGTTAATTGGATCCATGCCACGCGAATTGTGGCAAATCCGGAGTCACCTAGTGCAG | 22100 fluorescence intensity (a.u.) |
| TGGCTTAATTTAATCCCCTCCATTCCGGATGCCTCTCCCTCGGAGTCACCTAGTGCAG | 20200 fluorescence intensity (a.u.) |
| CTATTGATTGTTGGCGAGCATGTTCTTATCCAGTTGACTTCGGAGTCACCTAGTGCAG | 33100 fluorescence intensity (a.u.) |
| ATTAGCGCATGATTAATTGATTATTAACTATTTTAAACTTCGGAGTCACCTAGTGCAG | 27400 fluorescence intensity (a.u.) |
| TTATGATTATTTTAGAATTTTCAAAATCATGGAATATAATCGGAGTCACCTAGTGCAG | 7490 fluorescence intensity (a.u.) |
| GTTAATTAATTAGTTAGTACTAGCAAACATTGGCTAAAGTCGGAGTCACCTAGTGCAG | 55900 fluorescence intensity (a.u.) |
| CTCCAATTCATCTATAATCAATCTAATAGCCAATTCATACCGGAGTCACCTAGTGCAG | 5900 fluorescence intensity (a.u.) |
